{
  "source": "PubChem BioAssay (NCATS)",
  "note": "Results filed as inconclusive are left out. Unmarked numbers belong to inactive results. Active and inactive are the calls of the source. The call rests on the fitted dose curve; in most records, active means well fitted curve in the direction sought with a large enough effect; inconclusive means small, poorly fitted or top-dose-only effect, or another doubt; inactive means no such curve, though single readings can be large; an effect the other way counts as inactive or inconclusive. On the % scale 0 is the no-effect control and ±100 the full control effect.",
  "data": [
    {"assay": "qHTS for Inhibitors of ATXN expression: Validation of Cytotoxic Assay (AID 588349)", "settings": "cytotoxicity counter-screen for ATXN expression inhibitors, cell viability; series mostly up to 57.1 µM; activity change, negative = cytotoxicity: at the top concentration", "in_short": "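Toxicity of test compounds toward HEK293 cells is scored from cellular ATP content measured by CellTiter Glo. Cells receive titrated doses and incubate 72 hr at 37 degrees C beforehand.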", "units": {"activity change, negative = cytotoxicity": "%"}, "values": [
      {"smiles": "CC(COc1ccccc1)N(CCCl)Cc1ccccc1", "note": "(stereo unspecified)", "activity change, negative = cytotoxicity": -1.3},
      {"smiles": "Clc1ccc(C(c2ccccc2Cl)C(Cl)Cl)cc1", "note": "(stereo unspecified)", "activity change, negative = cytotoxicity": -6.73},
      {"smiles": "CN1CCC(=C2c3ccccc3C=Cc3ccccc32)CC1", "activity change, negative = cytotoxicity": -28.8},
      {"smiles": "O=C1N(c2ccccc2)c2ccccc2C1(Cc1ccncc1)Cc1ccncc1", "activity change, negative = cytotoxicity": -0.816},
      {"smiles": "CN(C)CCOC(c1ccccc1)c1ccccc1", "activity change, negative = cytotoxicity": -13.9},
      {"smiles": "Cc1cc(C(C)(C)C)c(O)c(C)c1CC1=NCCN1", "activity change, negative = cytotoxicity": -20.5},
      {"smiles": "O=c1[nH]cc(F)c(=O)[nH]1", "activity change, negative = cytotoxicity": -15},
      {"smiles": "CN1CCC(=C2c3ccccc3CC(=O)c3sccc32)CC1", "activity change, negative = cytotoxicity": -17.1},
      {"smiles": "Nc1c2c(nc3ccccc13)CCCC2", "activity change, negative = cytotoxicity": -28.9},
      {"smiles": "CC(C)C(=O)Nc1ccc([N+](=O)[O-])c(C(F)(F)F)c1", "activity change, negative = cytotoxicity": -8.81}
    ]},
    {"assay": "qHTS for Inhibitors of ATXN expression: Validation (AID 588378); further: nearly all actives have a fitted effect of over 75% in size; further: potency means the concentration at half of the fitted maximal effect", "settings": "cell-based ATXN2 expression reporter assay, luminescence; series mostly up to 57.1 µM; activity change, negative = inhibition: at the top concentration", "in_short": "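Cells: HEK293-ATXN2-FFLuc, phenol-red free DMEM, 2 h attachment. Compound pin-transfer, 24 h, 37 degrees C, 5% CO2. CellTiter-Fluor 30 min, Ex405/Em525; Bright-Glo 5 min, luminescence 2 s exposure.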", "units": {"activity change, negative = inhibition": "%"}, "values": [
      {"smiles": "CC(COc1ccccc1)N(CCCl)Cc1ccccc1", "note": "(stereo unspecified)", "activity change, negative = inhibition": -17.3},
      {"smiles": "Clc1ccc(C(c2ccccc2Cl)C(Cl)Cl)cc1", "note": "(stereo unspecified)", "activity change, negative = inhibition": -29.2},
      {"smiles": "OCCN(CCO)c1nc(N2CCCCC2)c2nc(N(CCO)CCO)nc(N3CCCCC3)c2n1", "activity change, negative = inhibition": -20.7},
      {"smiles": "CNCCCC12CCC(c3ccccc31)c1ccccc12", "Potency": "15.8 µM (active)"},
      {"smiles": "O=C(Nc1ccc([N+](=O)[O-])cc1Cl)c1cc(Cl)ccc1O", "activity change, negative = inhibition": -44.9},
      {"smiles": "Clc1ccccc1C(c1ccccc1)(c1ccccc1)n1ccnc1", "Potency": "25.1 µM (active)"},
      {"smiles": "Fc1ccc([C@@H]2CCNC[C@H]2COc2ccc3c(c2)OCO3)cc1", "Potency": "35.5 µM (active)"},
      {"smiles": "COc1cc2nc(N3CCN(C(=O)C4COc5ccccc5O4)CC3)nc(N)c2cc1OC", "note": "(stereo unspecified)", "activity change, negative = inhibition": -27.3},
      {"smiles": "CC(C)NCC(O)c1ccc(O)c(O)c1", "note": "(stereo unspecified)", "activity change, negative = inhibition": -27.5},
      {"smiles": "COC(=O)Nc1nc2ccc(C(=O)c3cccs3)cc2[nH]1", "activity change, negative = inhibition": 6.89},
      {"smiles": "CS(=O)(=O)Nc1ccc([N+](=O)[O-])cc1Oc1ccccc1", "activity change, negative = inhibition": -20.5}
    ]}
  ]
}
